# Experimental data taken from paper PMC4336329 (PLoS ONE, 2015).
# The campaign covered roughly 310,000 compounds. About 14,000 (4.5%) showed an effect of 50% or more. Effects have a minus sign here. The full list was thinned out, with strong results kept by preference.
# Target: human ether-à-go-go-related gene (hERG) potassium channel (human, UniProt Q12809)
# Assay: primary screen, population patch clamp on CHO cells stably expressing hERG; higher = less effect of the substance
# 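Also: peak tail current of the secondary pulse compared with the same well before compound.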
# Sequence of human ether-à-go-go-related gene (hERG) potassium channel (Q12809 whole entry, looked up): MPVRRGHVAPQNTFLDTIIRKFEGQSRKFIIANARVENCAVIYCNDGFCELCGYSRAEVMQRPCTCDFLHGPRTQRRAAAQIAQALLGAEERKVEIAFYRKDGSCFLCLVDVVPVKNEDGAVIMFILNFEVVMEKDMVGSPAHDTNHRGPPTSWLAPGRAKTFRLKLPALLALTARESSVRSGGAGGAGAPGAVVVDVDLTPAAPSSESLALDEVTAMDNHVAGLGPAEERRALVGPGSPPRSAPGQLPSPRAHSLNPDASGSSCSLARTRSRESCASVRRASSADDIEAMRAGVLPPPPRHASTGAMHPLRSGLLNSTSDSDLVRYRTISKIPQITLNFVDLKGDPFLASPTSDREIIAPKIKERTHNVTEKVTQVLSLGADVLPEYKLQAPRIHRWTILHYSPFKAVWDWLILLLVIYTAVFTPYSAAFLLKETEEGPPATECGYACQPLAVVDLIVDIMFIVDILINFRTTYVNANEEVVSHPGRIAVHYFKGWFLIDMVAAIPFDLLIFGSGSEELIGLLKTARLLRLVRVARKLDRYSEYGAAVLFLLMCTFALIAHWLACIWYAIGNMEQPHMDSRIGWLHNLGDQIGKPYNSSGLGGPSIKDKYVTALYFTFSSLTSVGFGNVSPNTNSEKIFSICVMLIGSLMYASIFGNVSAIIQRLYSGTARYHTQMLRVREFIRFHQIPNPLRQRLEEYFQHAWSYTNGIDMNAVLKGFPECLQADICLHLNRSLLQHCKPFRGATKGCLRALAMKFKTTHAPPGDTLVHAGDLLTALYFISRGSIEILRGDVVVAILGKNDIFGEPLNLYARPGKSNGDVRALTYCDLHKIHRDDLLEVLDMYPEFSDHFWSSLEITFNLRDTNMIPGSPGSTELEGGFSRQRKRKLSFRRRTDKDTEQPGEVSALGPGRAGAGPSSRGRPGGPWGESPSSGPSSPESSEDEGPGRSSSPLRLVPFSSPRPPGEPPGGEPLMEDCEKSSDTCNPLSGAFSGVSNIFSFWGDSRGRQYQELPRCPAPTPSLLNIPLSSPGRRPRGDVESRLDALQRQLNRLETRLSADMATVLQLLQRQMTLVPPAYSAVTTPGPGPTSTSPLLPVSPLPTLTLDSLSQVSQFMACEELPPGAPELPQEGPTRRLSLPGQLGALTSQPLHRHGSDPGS
row,SMILES,"hERG current change (%, negative = inhibition) at 10uM"
1,COc1cccc(C(=O)COC(=O)COc2c(C)cc(C)cc2C)c1,1.18%
2,O=C(COc1ccc([N+](=O)[O-])cc1)N(C1CCCCC1)C1CCS(=O)(=O)C1 (centres unmarked),-37%
3,CCOc1cc(NC(=S)NCC2CCCO2)c(OCC)cc1NC(=O)C1CC1 (centres unmarked),36.2%
4,COc1cccc(C(=O)NC(C)c2cccc3ccccc23)c1OC (centres unmarked),-10.4%
5,COc1ccccc1C(=O)Nc1ccc2nc3n(c(=O)c2c1)CCCC3,-36.3%
6,CC(C)C(=O)N1CCN(c2ccc([N+](=O)[O-])cc2Cl)CC1,-30.9%
7,COc1ccc(OC)c(-c2nn(-c3ccccc3)cc2C(=O)NCC(c2cccs2)N2CCOCC2)c1 (centres unmarked),-30.2%
8,O=C(Nc1nc(-c2ccccc2)cs1)c1ccc2c(=O)n3c(nc2c1)CCCCC3,-23.8%
9,Cc1ccc(C(=O)CSc2nnc(-c3ccco3)n2Cc2ccccc2)cc1,-17.8%
10,CC1=CC(C)(C)N=C(Nc2nc(C)c3cc(C)cc(C)c3n2)N1,-63.5%
11,COc1ccc(C2N(Cc3ccccc3)CCN2Cc2ccccc2)cc1[N+](=O)[O-],-29.9%
12,CC(=O)c1cccc(Nc2cc(C)nc3ccccc23)c1.Cl,-64%
13,CCN(CC)c1ccc(NC(=O)c2cnc3ccccn3c2=O)c(C)c1,4.51%
14,COc1cc(SC)ccc1C(=O)Nc1ccc(Br)cn1,14.4%
15,Cc1ccccc1C(=O)Nc1ccnn1C1CCN(Cc2ccc(CO)o2)CC1,-1.16%
16,CCN1CCN(C2=C(NS(=O)(=O)c3ccccc3)C(=O)c3ccccc3C2=O)CC1,-5.21%
17,O=C(CCC(=O)N1CCOc2ccccc21)NC1CCN(Cc2ccccc2)CC1,-51%
18,CCOc1cccc2sc(Cl)nc12,13.7%
19,Cc1ccc(-n2cc(CNCCn3nc(C)cc3C)c(-c3ccc(F)cc3)n2)cc1,-50.8%
20,O=C(NCC1CCCO1)c1ccc(S(=O)(=O)N2CCC(c3nc4ccc(Cl)cc4[nH]3)CC2)cc1 (centres unmarked),-18%
21,COc1cccc(CN2CCC(n3nccc3NC(=O)C3CC3)CC2)c1,-44.7%
22,CCN(CC)CCNC(=S)Nc1ccc2nc(N3CCOCC3)cc(C)c2c1,11.7%
23,Clc1ccc(OCCCCCN2CCOCC2)cc1,-37.6%
24,C/C(=N/Nc1ccc(F)cc1)c1ccc(Cl)s1,8.69%
25,COc1ccc2[nH]c(=O)c(CN(CCN3CCCC3)C(=O)Nc3ccccc3Cl)cc2c1,-47.6%

row,SMILES,"hERG current change (%, negative = inhibition) at 10uM"
1,CCOC(=O)C1=C(C)N(C)C(=S)NC1c1cc(OC)ccc1OC (centres unmarked),3.73%
2,Cc1ccc2c(c1)nnn2C1CCN(CC(=O)N(c2ccccc2)c2ccccc2)CC1,11.4%
3,CC[C@H](C)C(N)c1cn([C@@H](CC(N)=O)C(=O)N2CCNCC2)nn1 (some centres unmarked),-10.5%
4,CCCc1cc(=O)oc2c(C)c(OCC(=O)NCCCn3ccnc3)ccc12,-75.3%
5,Clc1ccc(OCCN2CCCCC2)cc1Cl.O=C(O)C(=O)O,-42.1%
6,COc1ccccc1/C=C1\SC(=S)N(CCC(=O)NCCCn2ccnc2)C1=O,-44.7%
7,O=C(Cn1cnc2ccccc2c1=O)N1CCN(Cc2ccc3c(c2)OCO3)CC1,-14%
8,CC1CCc2cc(F)cc3c(O)c(C(=O)NCCN(C)C)c(=O)n1c23.Cl (centres unmarked),-1%
9,O=C(CN1CCN(C(=O)c2ccco2)CC1)Nc1cccc([N+](=O)[O-])c1,-49.1%
10,Cc1cccc(NC(=O)CSc2nc3nc(C)cc(C)c3c(=O)[nH]2)c1,4.65%
11,CCOC(=O)C(C(=O)OCC)C1CCS(=O)(=O)C1 (centres unmarked),14.4%
12,CCN(CC)CCN(Cc1cc2cc(C)ccc2[nH]c1=O)C(=O)Nc1ccccc1OC,-62.2%
13,Cc1cccn2c(=O)c3cc(C(=O)N4COCC4(C)C)n(Cc4ccccc4)c3nc12,1.23%
14,NC(=O)CSc1nnc(NC(=O)C2CC(=O)N(c3ccc(F)cc3)C2)s1 (centres unmarked),26.1%
15,c1ccc(CNc2ncnc3c2oc2ccccc23)nc1,-1.56%
16,Cc1ccc2nsnc2c1S(=O)(=O)N1CCN(C(=O)C2CCCO2)CC1 (centres unmarked),2.61%
17,COc1ccc(N2CCN(CCCNC(=O)CN3CCN(Cc4ccccc4C)C3=O)CC2)cc1,-46.5%
18,COc1ccc(CN2CCN(c3ccccn3)CC2)c(OC)c1C.O=C(O)C(=O)O,-37.1%
19,CCN1CCN(Cc2c(O)ccc3c2O/C(=C\c2ccc(C)cc2)C3=O)CC1,-35.7%
20,CCOC(=O)c1c(C)[nH]c(C)c1S(=O)(=O)NCC1CCN(Cc2cccc(F)c2)CC1,-1.69%
21,CCc1cc2c(NC(Cc3c[nH]c4ccccc34)C(=O)O)nc(C)nc2s1 (centres unmarked),31.3%
22,CCCOc1ccc(N2C(=O)CC(N3CCN(c4ccc([N+](=O)[O-])cc4)CC3)C2=O)cc1 (centres unmarked),-73.8%
23,COc1ccc(NC(=O)Cn2c(C)cc(=O)c3ccccc32)cc1,-7.76%
24,O=C(C[n+]1ccccc1)N1c2ccccc2Sc2ccccc21.[Cl-],20.7%
25,Cc1c(NS(=O)(=O)c2cccc(C(=O)Nc3ccccc3)c2)c(=O)n(-c2ccccc2)n1C,-11%
